Test results from the supplement of paper PMC6805474.

Columns and labels:
[1] = test system: Schistosoma mansoni schistosomula (LE); test: XTT viability relative to DMSO control; higher = more viable (less active); settings: 72 h; 10 µM
Description: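 XTT/PMS was then added for a further 24 h (72 h total) and A450 was read. % viability = (sample - heat-killed control)/(DMSO control - heat-killed control) x 100, from duplicate wells in two independent experiments.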

[2] = test system: Schistosoma mansoni schistosomula (NMRI); test: phenotypic severity score (0-4); higher = more antischistosomal effect, active = 2 or more; settings: 10 µM
[3] = test system: Schistosoma mansoni schistosomula (Liberian); test: drug effect (1 - score/DMSO control score) (fraction); higher = more antischistosomal effect, active = 0.5 or more; extreme values may be limits of the assay; settings: 10 µM
How it was run: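 Liberian-strain Schistosoma mansoni schistosomula, mechanically transformed from cercariae and pre-incubated at least 12 h, were exposed in duplicate (50 per well, flat-bottom 96-well plates) to 10 µM compound in Medium 199 with 5% FCS at 37 °C, 5% CO2, with 0.1% DMSO control wells. Wells were scored visually (10×) at 24, 48 and 72 h on a quarter-point scale from 3 (normal) to 0 (dead). Drug effect was derived from the mean test-well score relative to the mean DMSO-control score. Negative values were set to zero, and plates were valid only if control wells averaged at least 2.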
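For phenotypic severity score (0-4) in this document: visual microscopic scoring of shape, motility and density changes versus 0.5% DMSO solvent controls, one point per descriptor, degeneracy or death scored 4, mean of duplicate wells.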

SMILES	XTT viability [1] [%]	phenotypic severity score ([2]; 24 h)	phenotypic severity score ([2]; 48 h)	phenotypic severity score ([2]; 72 h)	drug effect ([3]; 24 h)	drug effect ([3]; 48 h)	drug effect ([3]; 72 h)
C[C@H]1c2cccc(O)c2C(=O)C2=C(O)[C@]3(O)C(=O)C(C(N)=O)=C(O)[C@@H](N(C)C)[C@@H]3[C@@H](O)[C@@H]21	165	0 (inactive)	0 (inactive)	0 (inactive)	0.2 (inactive)	0.297 (inactive)	0.222 (inactive)
O=C(Nc1ccc(N2CCNCC2)cc1)c1ccn2ncc(-c3cccc(Cl)c3)c2n1	7.7	2 (active)	4 (active)	4 (active)	0.73 (active)	0.778 (active)	0.938 (active)
CC(=O)N1CCc2cc3nc(C)cc(C)c3cc21	112	0 (inactive)	0 (inactive)	0 (inactive)	0.2 (inactive)	0.111 (inactive)	0.0625 (inactive)
Cc1cccnc1NC(=O)c1cccc(OCc2c(C)noc2C)c1	114	0 (inactive)	0 (inactive)	0 (inactive)	0.0909 (inactive)	0.15 (inactive)	0.127 (inactive)
O=S(=O)(c1ccc(Cl)cc1)N1CCN(C(=S)NCc2ccco2)CC1	75.2	1 (inactive)	0 (inactive)	0 (inactive)	0.05 (inactive)	0.0811 (inactive)	0.111 (inactive)
CCOC(=O)c1noc(N)c1-c1ccccc1	94.1	0 (inactive)	0 (inactive)	0 (inactive)	0.05 (inactive)	0.0811 (inactive)	0.0909 (inactive)
CC(C)=CCC/C(C)=C\CNCCNC1C2CC3CC(C2)CC1C3 (stereo not drawn)	13.5	4 (active)	4 (active)	4 (active)	1 (active)	1 (active)	1 (active)
CNc1snc(C)c1C(=O)NCCOc1ccc(OC)cc1	91.3	1 (inactive)	0 (inactive)	0 (inactive)	0.0909 (inactive)	0.15 (inactive)	0.127 (inactive)
Cc1cc(C(=O)Nc2cnn(Cc3ccc(Cl)cc3Cl)c2)no1	91.7	0 (inactive)	0 (inactive)	0 (inactive)	0.182 (inactive)	0.1 (inactive)	0.127 (inactive)
Cc1cc(C)n(-c2ccc(NC(=O)C3CCN(Cc4cnc(C)s4)CC3)cc2)n1	135	0 (inactive)	0 (inactive)	0 (inactive)	0.1 (inactive)	0.135 (inactive)	0.152 (inactive)
CC(C(=O)Nc1ccc2oc(-c3ccncc3)nc2c1)c1ccccc1 (stereo not drawn)	89.9	1 (inactive)	0 (inactive)	0 (inactive)	0.182 (inactive)	0.35 (inactive)	0.345 (inactive)
CC(C)(C)C1CCC(CC2=C(O)C(=O)c3ccccc3C2=O)CC1 (stereo not drawn)	71.7	3 (active)	2 (active)	2 (active)	0.2 (inactive)	0.189 (inactive)	0.278 (inactive)
FC(F)(F)c1nnc2ccc(Cl)nn12	84	1 (inactive)	0 (inactive)	0 (inactive)	0.2 (inactive)	0.189 (inactive)	0.333 (inactive)
CNC(=O)C1Cc2ccccc2N1C(=O)Cc1ccc(F)cc1 (stereo not drawn)	84.2	0 (inactive)	0 (inactive)	0 (inactive)	0.227 (inactive)	0.2 (inactive)	0.236 (inactive)
Cc1cc2ccccc2n1CC(=O)N1CC(C(=O)N2CCCCC2)Oc2ccccc21 (stereo not drawn)	71.5	0 (inactive)	1 (inactive)	0 (inactive)	0.05 (inactive)	0.027 (inactive)	0.111 (inactive)
COc1cccc(OC)c1C(=O)Nc1ccc(Cl)c(-c2nc3ccccc3s2)c1	108	2 (active)	2 (active)	2 (active)	0.4 (inactive)	0.5 (active)	0.625 (active)
Nc1ncc(Br)cc1-c1nc2cc(Cl)cnc2[nH]1	131	0 (inactive)	0 (inactive)	0 (inactive)	0.1 (inactive)	0.111 (inactive)	0.188 (inactive)
O=C(C1CCN(c2nnnn2-c2ccccc2)CC1)N1CCc2ccccc2C1	117	0 (inactive)	0 (inactive)	0 (inactive)	0.135 (inactive)	0.111 (inactive)	0.25 (inactive)
Cc1nn2c(=O)c3c([nH]c2c1-c1ccc(Cl)cc1)CCCC3		0 (inactive)	0 (inactive)	0 (inactive)	0.136 (inactive)	0.2 (inactive)	0.127 (inactive)
Cc1nnc(NCc2cccc(Cl)c2)c2ccccc12		0 (inactive)	0 (inactive)	0 (inactive)	< 0 (inactive)	0.25 (inactive)	0.127 (inactive)
Nc1nc2ccc(-c3cncc(Oc4ccc(F)cc4)c3)cc2[nH]1	111	2 (active)	1 (inactive)	1 (inactive)	0.3 (inactive)	0.556 (active)	0.688 (active)

SMILES	XTT viability [1] [%]	phenotypic severity score ([2]; 24 h)	phenotypic severity score ([2]; 48 h)	phenotypic severity score ([2]; 72 h)	drug effect ([3]; 24 h)	drug effect ([3]; 48 h)	drug effect ([3]; 72 h)
COc1ccc2nc(C)cc(OCC(=O)NCc3ccccc3)c2c1	74.7	0 (inactive)	0 (inactive)	0 (inactive)	0.0526 (inactive)	0.0556 (inactive)	< 0 (inactive)
CC1CC1C(=O)NC1CCN(CC2(c3ccccc3)CCCCC2)CC1 (stereo not drawn)	82.4	1 (inactive)	0 (inactive)	0 (inactive)	< 0 (inactive)	0.0811 (inactive)	0.222 (inactive)
Cc1ccc(S(=O)(=O)N2CCN(C(=O)c3cc(-c4ccccc4)[nH]n3)CC2)cc1		2 (active)	2 (active)	1 (inactive)	0.455 (inactive)	0.75 (active)	0.836 (active)
Cc1cccc(-c2nc(Nc3ccncn3)c3sccc3n2)n1	39.9	1 (inactive)	3 (active)	4 (active)	0.405 (inactive)	0.667 (active)	0.75 (active)
COc1ccc(-c2cc(NC(=O)c3ccc(F)cc3Cl)ccc2OC)cc1	89.7	0 (inactive)	1 (inactive)	0 (inactive)	0.0909 (inactive)	0.25 (inactive)	0.236 (inactive)
CCCCc1ccc(NC(=O)Nc2ccc(O[C@H]3CCCC[C@@H]3N(C)c3ccccc3)c(F)c2)cc1	33.7	0 (inactive)	0 (inactive)	0 (inactive)	0.111 (inactive)	0.312 (inactive)	0.875 (active)
Clc1ccc(CCNc2cc(-c3ccccc3)nc3ncnn23)cc1		0 (inactive)	1 (inactive)	0 (inactive)	0.136 (inactive)	0.2 (inactive)	0.127 (inactive)
O=C(NC1=NCCS1)c1sc2cc(F)ccc2c1Cl		0 (inactive)	0 (inactive)	0 (inactive)	0.0909 (inactive)	0.1 (inactive)	0.0182 (inactive)
CC1CCCCN1C(=O)NCCc1coc(-c2ccc(F)cc2)n1 (stereo not drawn)	131	1 (inactive)	0 (inactive)	0 (inactive)	0.0909 (inactive)	0.25 (inactive)	0.236 (inactive)
COc1cccc(-n2nnnc2S(C)(=O)=O)c1	-0.214	4 (active)	4 (active)	4 (active)	1 (active)	1 (active)	1 (active)
Cc1cccc(NC(=O)c2cc(S(=O)(=O)N(C)c3ccc(F)cc3)ccc2Cl)n1	81	0 (inactive)	0 (inactive)	0 (inactive)	0.05 (inactive)	0.135 (inactive)	0.222 (inactive)
CC(C)(C)OC(=O)N1CCN(c2cc(-c3ccc(Oc4ccccc4)cc3)n[nH]2)CC1		0 (inactive)	0 (inactive)	0 (inactive)	0.0526 (inactive)	0.167 (inactive)	0.25 (inactive)
CS(=O)(=O)N1CCC(CCn2nc(Cc3cccc4ccccc34)c3c(N)ncnc32)CC1	90.7	0 (inactive)	0 (inactive)	0 (inactive)	0.273 (inactive)	0.45 (inactive)	0.509 (active)
NC(=O)c1cc(Br)ccc1OCCOc1ccccc1	110	1 (inactive)	1 (inactive)	2 (active)	< 0 (inactive)	< 0 (inactive)	< 0 (inactive)
Cc1ccc(NC(=O)CC2COc3ccccc3O2)cc1Cl (stereo not drawn)	125	0 (inactive)	0 (inactive)	0 (inactive)	0.136 (inactive)	0.3 (inactive)	0.4 (inactive)
Cc1nc(-c2ccccn2)nc(N(C)CCc2ccccc2)c1Cl	20.7	1 (inactive)	4 (active)	4 (active)	< 0 (inactive)	0.189 (inactive)	0.697 (active)
CN1CCCC1CCO[C@](C)(c1ccccc1)c1ccc(Cl)cc1 (stereo partly drawn)	46.6	2 (active)	4 (active)	4 (active)	0.9 (active)	1 (active)	1 (active)
Cc1cc(NCC(C)C)c2n[nH]c(-c3ccccc3)c2n1	92.7	0 (inactive)	0 (inactive)	0 (inactive)	0.105 (inactive)	0.111 (inactive)	0.0625 (inactive)
CC1=Nc2ccc(Cl)cc2C(c2ccccc2)N1CCNC(=O)CN(C)C (stereo not drawn)	113	0 (inactive)	0 (inactive)	0 (inactive)	0.35 (inactive)	0.333 (inactive)	0.375 (inactive)
CCCNC(=O)N1CCC2(CC1)CC(=O)c1cc(C)ccc1O2	102	0 (inactive)	0 (inactive)	0 (inactive)	0.1 (inactive)	0.15 (inactive)	0.111 (inactive)
CCOC(=O)c1c(NC(=O)c2c(F)c(F)c(F)c(F)c2F)sc(C(N)=O)c1C	-3.42	4 (active)	4 (active)	4 (active)	1 (active)	1 (active)	1 (active)
